Holding throughout (assay): yeast three-hybrid, YBZ-1, SC-Leu-His + 0.5 mM 3-AT, 4 days
Holding throughout (conditions): tags: N-Gal4 AD-HA kept; label: inside an RPR1-promoter hybrid RNA with tandem MS2 sites; ssRNA

For one assay, the target named is PUM1 PUF domain R5-ERA (Homo sapiens, UniProt Q14671 828-1176, C1007E;Q1011A). In outline: (§1)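 Pumilio-1 PUF domain libraries, randomized (NNK) at the three base-contacting residues of each repeat, were co-expressed with matching RNA elements from a centromeric plasmid in strain YBZ-1 (LexA–MS2 coat fusion, HIS3 reporter). Transformants were plated on SC-Leu (input) and SC-Leu-His + 0.5 mM 3-AT (selection) for four days, and repeat regions were PCR-amplified and Illumina-sequenced. The interaction score is the log2 change in variant frequency from input to selection, with pseudocount 1 where absent.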

Another assay concerns the target PUM1 PUF domain R5-MYW (Homo sapiens, UniProt Q14671 828-1176, C1007M;R1008Y;Q1011W). In outline: as §1
In another assay the target is PUM1 PUF domain R7-RRD (Homo sapiens, UniProt Q14671 828-1176, S1079R;N1080R;E1083D). In outline: as §1
The target in a further assay is PUM1 PUF domain R2-IFA (Homo sapiens, UniProt Q14671 828-1176, N899I;Y900F;Q903A). In outline: as §1
The target of a further assay is PUM1 PUF domain R3-QFR (Homo sapiens, UniProt Q14671 828-1176, C935Q;R936F;Q939R). The gist of the method:
as §1

In another assay the target is PUM1 PUF domain R1-RSN (Homo sapiens, UniProt Q14671 828-1176, S863R;R864S;Q867N). The gist of the method: as §1
Another assay deals with PUM1 PUF domain R1-RYT (Homo sapiens, UniProt Q14671 828-1176, S863R;R864Y;Q867T). In outline: as §1
A further assay concerns the target PUM1 PUF domain R4-PYA (Homo sapiens, UniProt Q14671 828-1176, N971P;H972Y;Q975A). In outline:
as §1

In a further assay the target is PUM1 PUF domain R4-PWR (Homo sapiens, UniProt Q14671 828-1176, N971P;H972W;Q975R). The gist of the method:
as §1

The next assay deals with PUM1 PUF domain R2-RRM (Homo sapiens, UniProt Q14671 828-1176, N899R;Y900R;Q903M). In outline:
as §1

For another assay, the target named is PUM1 PUF domain R2-DFE (Homo sapiens, UniProt Q14671 828-1176, N899D;Y900F;Q903E). The gist of the method:
as §1

“GGCUAGAACUAGUGGAUCCCCCGGCGCCCGGCGGCUCGAGCCCGGGUAAGUGUUAAUAGUCUGCAUGCCGCCGGGCGCCAUGCCUGCAGGUCGACUCUAGAAAACAUG”: the binding signal is 1.72 log2 enrichment (interaction score) in the assay with PUM1 PUF domain R5-ERA and 3.48 log2 enrichment (interaction score) with PUM1 PUF domain R5-MYW.
Turning to “GGCUAGAACUAGUGGAUCCCCCGGCGCCCGGCGGCUCGAGCCCGGGUAAGUUUAAAUAGUCUGCAUGCCGCCGGGCGCCAUGCCUGCAGGUCGACUCUAGAAAACAUG”, the binding signal with PUM1 PUF domain R7-RRD is 4.81 log2 enrichment (interaction score).
With “GGCUAGAACUAGUGGAUCCCCCGGCGCCCGGCGGCUCGAGCCCGGGUAAGUGUAAAAAGUCUGCAUGCCGCCGGGCGCCAUGCCUGCAGGUCGACUCUAGAAAACAUG”, the binding signal with PUM1 PUF domain R2-IFA is 4.76 log2 enrichment (interaction score).
On to “GGCUAGAACUAGUGGAUCCCCCGGCGCCCGGCGGCUCGAGCCCGGGUAAGUGUAACUAGUCUGCAUGCCGCCGGGCGCCAUGCCUGCAGGUCGACUCUAGAAAACAUG”, for which the binding signal with PUM1 PUF domain R3-QFR is 7.11 log2 enrichment (interaction score).
On to “GGCUAGAACUAGUGGAUCCCCCGGCGCCCGGCGGCUCGAGCCCGGGUAAGUGUAAAUGGUCUGCAUGCCGCCGGGCGCCAUGCCUGCAGGUCGACUCUAGAAAACAUG”, for which the binding signal in the assay with PUM1 PUF domain R1-RSN was 2.27 log2 enrichment (interaction score); with PUM1 PUF domain R1-RYT it was 0.45 log2 enrichment (interaction score).
On to “GGCUAGAACUAGUGGAUCCCCCGGCGCCCGGCGGCUCGAGCCCGGGUAAGUGUACAUAGUCUGCAUGCCGCCGGGCGCCAUGCCUGCAGGUCGACUCUAGAAAACAUG”, for which the binding signal was 5.06 log2 enrichment (interaction score) with PUM1 PUF domain R4-PYA and 5.54 log2 enrichment (interaction score) in the assay with PUM1 PUF domain R4-PWR.
Regarding “GGCUAGAACUAGUGGAUCCCCCGGCGCCCGGCGGCUCGAGCCCGGGUAAGUGUCAAUAGUCUGCAUGCCGCCGGGCGCCAUGCCUGCAGGUCGACUCUAGAAAACAUG”, the binding signal in the assay with PUM1 PUF domain R5-ERA is 0.84 log2 enrichment (interaction score).
Turning to “GGCUAGAACUAGUGGAUCCCCCGGCGCCCGGCGGCUCGAGCCCGGGUAAGUCUAAAUAGUCUGCAUGCCGCCGGGCGCCAUGCCUGCAGGUCGACUCUAGAAAACAUG”, in the assay with PUM1 PUF domain R7-RRD, the binding signal was 2.84 log2 enrichment (interaction score).
Take “GGCUAGAACUAGUGGAUCCCCCGGCGCCCGGCGGCUCGAGCCCGGGUAAGUGUAAAGAGUCUGCAUGCCGCCGGGCGCCAUGCCUGCAGGUCGACUCUAGAAAACAUG”: the figures for the binding signal with PUM1 PUF domain R2-RRM and with PUM1 PUF domain R2-DFE were 2.71 log2 enrichment (interaction score) and 7.89 log2 enrichment (interaction score), respectively.
Take “GGCUAGAACUAGUGGAUCCCCCGGCGCCCGGCGGCUCGAGCCCGGGUAAGUGUAAAUUGUCUGCAUGCCGCCGGGCGCCAUGCCUGCAGGUCGACUCUAGAAAACAUG”: in the assay with PUM1 PUF domain R1-RSN, the binding signal was 4.41 log2 enrichment (interaction score).

For the origin of these results see publication PMC8384837, “Expanding the binding specificity for RNA recognition by a PUF domain”.
